Test results: PubChem BioAssay (NCI)
About 83,000 compounds went through this panel and 20% of them were active in at least one assay; those are over-represented in the sample as a whole.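 Each cell line was grown in a 96-well plate and treated with one concentration of compound for 48 hours. Values below 10 were considered active.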 Activity calls are given as the source filed them.

Assays:
Experiment in all cases: NCI-60 one-dose screen, 48 h (100 = growth as untreated, 0 = no growth, -100 = all killed)
Conditions in all cases: 10 µM
SR leukemia = tested on: SR leukemia
RPMI-8226 leukemia = tested on: RPMI-8226 leukemia
OVCAR-8 ovarian = tested on: OVCAR-8 ovarian
OVCAR-5 ovarian = tested on: OVCAR-5 ovarian
OVCAR-4 ovarian = tested on: OVCAR-4 ovarian
SK-OV-3 ovarian = tested on: SK-OV-3 ovarian
IGROV1 ovarian = tested on: IGROV1 ovarian
OVCAR-3 ovarian = tested on: OVCAR-3 ovarian
HS 578T breast = tested on: HS 578T breast
NCI/ADR-RES ovarian = tested on: NCI/ADR-RES ovarian

Measured: growth

Nc1cc(-c2cccc(C(=O)NCc3ccc4c(c3)OCO4)c2)ccn1
inactive: SR leukemia 76.1% | RPMI-8226 leukemia 80.6% | OVCAR-8 ovarian 103% | OVCAR-5 ovarian 121% | OVCAR-4 ovarian 90.1% | SK-OV-3 ovarian 107% | IGROV1 ovarian 112% | OVCAR-3 ovarian 98.5% | HS 578T breast 94.4% | NCI/ADR-RES ovarian 88.5%

COc1ccc(CN2[C@@H](C(=O)NCc3ccc(C(=O)NO)cc3)Cc3c([nH]c4ccccc34)[C@@H]2C2CC2)cc1
active: SK-OV-3 ovarian -24.8% | HS 578T breast -14.3%
inactive: SR leukemia 15.2% | RPMI-8226 leukemia 19.3% | OVCAR-8 ovarian 16.7% | OVCAR-5 ovarian 11.5% | OVCAR-4 ovarian 35.6% | IGROV1 ovarian 18.1% | OVCAR-3 ovarian 10.5% | NCI/ADR-RES ovarian 69.9%

Cc1cccc(-c2nc(Nc3ccccc3C(=O)O)c3ccccc3n2)c1
inactive: SR leukemia 23% | RPMI-8226 leukemia 28.6% | OVCAR-8 ovarian 60.3% | OVCAR-5 ovarian 77% | OVCAR-4 ovarian 41.9% | SK-OV-3 ovarian 76.7% | IGROV1 ovarian 59.2% | OVCAR-3 ovarian 34.1% | HS 578T breast 16.6% | NCI/ADR-RES ovarian 24.8%

Cc1ccc(-c2ccc(SCC(=O)Nc3ccc(S(N)(=O)=O)cc3Br)nn2)cc1
active: OVCAR-8 ovarian -29.8% | OVCAR-3 ovarian -63.8%
inactive: SR leukemia 75.3% | RPMI-8226 leukemia 67.8% | OVCAR-5 ovarian 42% | OVCAR-4 ovarian 19.5% | SK-OV-3 ovarian 101% | IGROV1 ovarian 45.1% | HS 578T breast 31.9% | NCI/ADR-RES ovarian 65%

COc1cc2c3c(n(CCCNC(C)C)c(=O)c2cc1OC)-c1nc2c(cc1C3=O)OCO2
active: SR leukemia 2.57% | RPMI-8226 leukemia -26.2% | OVCAR-8 ovarian -58% | OVCAR-5 ovarian -93.2% | OVCAR-3 ovarian -97.4% | NCI/ADR-RES ovarian -72%
inactive: OVCAR-4 ovarian 49.8% | SK-OV-3 ovarian 26.5% | IGROV1 ovarian 40.8% | HS 578T breast 88.8%

Brc1ccc(N/N=C/c2c[nH]c3ccccc23)nc1
active: SR leukemia 2.45% | RPMI-8226 leukemia 2.19% | IGROV1 ovarian 1.99% | NCI/ADR-RES ovarian 5.81%
inactive: OVCAR-8 ovarian 44.3% | OVCAR-5 ovarian 45.4% | OVCAR-4 ovarian 41.5% | SK-OV-3 ovarian 71% | OVCAR-3 ovarian 19.5% | HS 578T breast 51.7%

COc1cc2c(cc1OC)CN(CCCCOc1cc(O)c3c(=O)cc(-c4ccccc4)oc3c1)CC2
inactive: RPMI-8226 leukemia 24.1% | OVCAR-8 ovarian 85.1% | OVCAR-5 ovarian 114% | OVCAR-4 ovarian 30% | SK-OV-3 ovarian 74.5% | IGROV1 ovarian 95.8% | OVCAR-3 ovarian 94.9% | HS 578T breast 74.2% | NCI/ADR-RES ovarian 57.4%
active: SR leukemia -13.8%

COc1cc2c(c(OC)c1OC)C(=O)CC(c1cccc(NC(=O)c3cccc(N)c3)c1)O2 (stereo unspecified)
inactive: SR leukemia 47.7% | RPMI-8226 leukemia 57.4% | OVCAR-8 ovarian 55% | OVCAR-5 ovarian 123% | OVCAR-4 ovarian 64.1% | SK-OV-3 ovarian 107% | IGROV1 ovarian 86.7% | OVCAR-3 ovarian 80.9% | HS 578T breast 90.3% | NCI/ADR-RES ovarian 68.2%

COc1ccc(/C=C/C(=O)c2ccc(S(=O)(=O)NCCNc3nc(Nc4ccc(F)cc4)nc(N(C)C)n3)cc2)cc1
inactive: RPMI-8226 leukemia 10.5% | OVCAR-8 ovarian 50.6% | OVCAR-5 ovarian 42.5% | OVCAR-4 ovarian 21.8% | SK-OV-3 ovarian 76% | IGROV1 ovarian 43.6% | OVCAR-3 ovarian 15.7% | HS 578T breast 39% | NCI/ADR-RES ovarian 28.1%
active: SR leukemia 3.4%

CCOC(=O)C1=C(N)N(c2ccccc2)C2=C(C(=O)CC(C)(C)C2)C1c1ccc(Cl)cc1 (stereo unspecified)
active: RPMI-8226 leukemia 7.68%
inactive: SR leukemia 13.1% | OVCAR-8 ovarian 61.1% | OVCAR-5 ovarian 57.6% | OVCAR-4 ovarian 29.3% | SK-OV-3 ovarian 43.7% | IGROV1 ovarian 59.5% | OVCAR-3 ovarian 51.6% | HS 578T breast 71.9% | NCI/ADR-RES ovarian 25.6%

CC(C)C1=C[C@@]23CC[C@@H]4[C@](C)(CCC[C@]4(C)C(=O)NCc4ccccc4)[C@H]2C[C@@H]1[C@H]1C(=O)CCC(=O)[C@H]13
inactive: SR leukemia 44.4% | RPMI-8226 leukemia 40.4% | OVCAR-8 ovarian 75.1% | OVCAR-5 ovarian 83.8% | OVCAR-4 ovarian 47.3% | SK-OV-3 ovarian 105% | IGROV1 ovarian 90.6% | OVCAR-3 ovarian 86.9% | HS 578T breast 63.1% | NCI/ADR-RES ovarian 74%

C/C(=N\N=C\c1ccc(N(C)C)cc1)c1ccc2c(c1)Nc1ccccc1S2
inactive: SR leukemia 50% | RPMI-8226 leukemia 48.5% | OVCAR-8 ovarian 38.5% | OVCAR-5 ovarian 57.4% | OVCAR-4 ovarian 17.4% | SK-OV-3 ovarian 87.8% | IGROV1 ovarian 68.9% | OVCAR-3 ovarian 44.5% | HS 578T breast 18.7% | NCI/ADR-RES ovarian 26.6%

CCOC(=O)C1=C(N)N(c2ccc(C)cc2)C2=C(C(=O)CC(C)(C)C2)C1c1ccccc1OC (stereo unspecified)
inactive: SR leukemia 92.1% | RPMI-8226 leukemia 96.2% | OVCAR-8 ovarian 110% | OVCAR-5 ovarian 104% | OVCAR-4 ovarian 108% | SK-OV-3 ovarian 103% | IGROV1 ovarian 98.6% | OVCAR-3 ovarian 118% | HS 578T breast 102% | NCI/ADR-RES ovarian 99.7%

COc1cc(NC(=O)CSc2nnc(-c3ccc4nc(-c5ccc(Cl)cc5)[nH]c4c3)o2)cc(OC)c1OC
inactive: SR leukemia 48% | RPMI-8226 leukemia 21.3% | OVCAR-8 ovarian 42.1% | OVCAR-5 ovarian 132% | OVCAR-4 ovarian 61.9% | SK-OV-3 ovarian 101% | IGROV1 ovarian 73.8% | OVCAR-3 ovarian 71.8% | HS 578T breast 50.6% | NCI/ADR-RES ovarian 99.8%

COc1ccc(C(=O)/C=C/c2cc(F)cc(C(F)(F)F)c2)cc1S(N)(=O)=O
inactive: SK-OV-3 ovarian 42.1%
active: SR leukemia 3.04% | RPMI-8226 leukemia 2.99% | OVCAR-8 ovarian -44.1% | OVCAR-5 ovarian -59.9% | OVCAR-4 ovarian -98% | IGROV1 ovarian -53.6% | OVCAR-3 ovarian -95.3% | HS 578T breast -25.7% | NCI/ADR-RES ovarian 5.77%

COc1ccc2c3nc4cc(C)c(C)cc4nc3n(CCN(C)C)c2c1
active: SR leukemia 9.88% | RPMI-8226 leukemia 9.26% | OVCAR-8 ovarian -56.4% | OVCAR-4 ovarian -26.1% | SK-OV-3 ovarian -12.8% | IGROV1 ovarian -8.59% | OVCAR-3 ovarian -47.1% | NCI/ADR-RES ovarian 0.91%
inactive: OVCAR-5 ovarian 24.5% | HS 578T breast 49.1%

Nc1nnc(-c2c[nH]c3ncccc23)c(-c2c[nH]c3ccc(Br)cc23)n1
inactive: SR leukemia 19.1% | RPMI-8226 leukemia 38.7% | OVCAR-8 ovarian 46.2% | OVCAR-5 ovarian 68.2% | OVCAR-4 ovarian 55.7% | SK-OV-3 ovarian 55.3% | IGROV1 ovarian 25.7% | OVCAR-3 ovarian 52.6% | NCI/ADR-RES ovarian 98.6%

COc1ccc(-c2cc(-c3cc(C(=O)c4ccccc4)n4ccc(C)cc34)nc(N)c2C#N)cc1
active: HS 578T breast 8.95%
inactive: SR leukemia 86.7% | RPMI-8226 leukemia 78.9% | OVCAR-8 ovarian 20.2% | OVCAR-5 ovarian 90% | OVCAR-4 ovarian 24.2% | SK-OV-3 ovarian 94.4% | IGROV1 ovarian 79.1% | OVCAR-3 ovarian 60.5% | NCI/ADR-RES ovarian 43.6%

C=C1CCC2C3(C)COC(c4cccc(F)c4)OC3CCC2(C)C1CC(O)C1=CCOC1=O (stereo unspecified)
active: NCI/ADR-RES ovarian 4.5%
inactive: SR leukemia 40.4% | RPMI-8226 leukemia 20.6% | OVCAR-8 ovarian 15.1% | OVCAR-5 ovarian 76.1% | OVCAR-4 ovarian 67.1% | SK-OV-3 ovarian 108% | IGROV1 ovarian 61.1% | OVCAR-3 ovarian 62.1% | HS 578T breast 74.6%

Cc1ccc(/C=C/C(=O)c2ccc(NC(=O)CSc3nnc(-c4c[nH]c5ccccc45)n3-c3ccccc3)cc2)c(C)c1
active: OVCAR-8 ovarian 1.17%
inactive: SR leukemia 41.6% | RPMI-8226 leukemia 22.8% | OVCAR-5 ovarian 77.3% | OVCAR-4 ovarian 13.1% | SK-OV-3 ovarian 106% | IGROV1 ovarian 66.8% | OVCAR-3 ovarian 32% | HS 578T breast 67.8% | NCI/ADR-RES ovarian 64.2%

CC(C)c1ccc(C(=O)Nc2sc3c(c2C(N)=O)CCC(=O)C3=O)cc1
inactive: SR leukemia 72.8% | RPMI-8226 leukemia 85% | OVCAR-8 ovarian 94.2% | OVCAR-5 ovarian 114% | OVCAR-4 ovarian 91.5% | SK-OV-3 ovarian 89.4% | IGROV1 ovarian 72.4% | OVCAR-3 ovarian 87% | NCI/ADR-RES ovarian 97.4%

O=C(/C=C/Nc1ccccc1)c1ccc2c(c1)Nc1ccccc1S2
inactive: SR leukemia 87.8% | RPMI-8226 leukemia 90.9% | OVCAR-8 ovarian 33.5% | OVCAR-5 ovarian 87.7% | OVCAR-4 ovarian 49.2% | SK-OV-3 ovarian 86.3% | IGROV1 ovarian 87.3% | OVCAR-3 ovarian 91.1% | NCI/ADR-RES ovarian 61.2%

CN1CCc2c(sc3ncnc(N/N=C/c4ccc5ccccc5c4)c23)C1
active: SR leukemia 9.62%
inactive: RPMI-8226 leukemia 42.6% | OVCAR-8 ovarian 78.6% | OVCAR-5 ovarian 88.6% | OVCAR-4 ovarian 73.9% | SK-OV-3 ovarian 96.1% | IGROV1 ovarian 87.9% | OVCAR-3 ovarian 75% | HS 578T breast 62.3% | NCI/ADR-RES ovarian 76.7%

COc1ccc(Nc2nc(N)n(Cc3cccc(Br)c3)n2)cc1
inactive: SR leukemia 12.6% | OVCAR-8 ovarian 26.2% | OVCAR-5 ovarian 21.7% | SK-OV-3 ovarian 22.8% | IGROV1 ovarian 12% | OVCAR-3 ovarian 19.6%
active: RPMI-8226 leukemia 8.38% | OVCAR-4 ovarian 7.22% | HS 578T breast -12.3% | NCI/ADR-RES ovarian 2.23%

Cc1cccc(NC(=O)CSc2nc3ccc(F)cc3c(=O)n2-c2ccc(Cl)cc2)c1C
inactive: SR leukemia 61.9% | RPMI-8226 leukemia 88.1% | OVCAR-8 ovarian 32.5% | OVCAR-5 ovarian 90.3% | OVCAR-4 ovarian 67.7% | SK-OV-3 ovarian 56.8% | IGROV1 ovarian 53% | OVCAR-3 ovarian 93.9% | HS 578T breast 25.7% | NCI/ADR-RES ovarian 56%

CCCSc1nc(NC2CC2)c(C#N)c(-c2ccc(OC)cc2)n1
inactive: SR leukemia 98.4% | RPMI-8226 leukemia 96.6% | OVCAR-8 ovarian 69.2% | OVCAR-5 ovarian 105% | OVCAR-4 ovarian 84.5% | SK-OV-3 ovarian 115% | IGROV1 ovarian 108% | OVCAR-3 ovarian 93.5% | NCI/ADR-RES ovarian 68.7%
